# Bioassay records from PubChem.
# TRPML1 blocker: blocks the human TRPML1 channel; activity change, negative = inhibition, % (test concentration not listed); AID 624415; TRPML1-inducible cells, Ca2+ dye fluorescence, FDSS; stronger effect = lower value; inhibition of EC80 agonist-evoked calcium signal; 0.02% of 390,000 active; Q9GZU1; in the data active = activity change below about -50%;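 also: stimulus is agonist 54-4 at its EC80 concentration; % is scaled to controls: 0 for no effect and ±100 for the full control effect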
#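 Calcium fluorescence in TRPML1-DL cells induced overnight with Tet: a 110 s read after compound pin addition, then a 110 s antagonist read after challenge with 54-4 at 4 uM final (EC80).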
# D3 ag: agonists of human D3 dopamine receptor; P35462; D3R DiscoveRx beta-arrestin cells, luminescence, 90 min; max activation, %; 0.58% of 410,000 active; AID 652048; in the data active = max activation above about 30%; also: 0% is about no effect
# Target sequence (P35462 whole entry, looked up): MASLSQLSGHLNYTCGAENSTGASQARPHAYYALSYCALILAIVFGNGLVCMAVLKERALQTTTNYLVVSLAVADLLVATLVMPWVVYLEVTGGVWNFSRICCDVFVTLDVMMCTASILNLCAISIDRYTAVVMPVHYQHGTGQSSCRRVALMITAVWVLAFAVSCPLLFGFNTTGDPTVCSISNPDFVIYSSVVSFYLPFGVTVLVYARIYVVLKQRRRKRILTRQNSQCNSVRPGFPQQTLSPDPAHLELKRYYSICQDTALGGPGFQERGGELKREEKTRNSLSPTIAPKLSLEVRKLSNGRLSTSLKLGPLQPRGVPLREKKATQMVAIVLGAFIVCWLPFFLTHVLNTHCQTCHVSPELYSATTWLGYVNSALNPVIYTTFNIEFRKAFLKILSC
#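 Agonist-mode cell screen: cells plated at 1500/well and incubated overnight at 37 °C, then exposed to library compounds for 90 min at 37 °C. Detection reagent was added for 30–60 min at room temperature, and luminescence was read.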
# TRPML1 ag: activates the human TRPML1 channel; Q9GZU1; activation, % (test concentration not listed); TRPML1-expressing cells, Ca2+ dye fluorescence, FDSS; 0.12% of 410,000 active; in the data active = activation above about 50%; also: 0% is about no effect
#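 Calcium fluorescence on an FDSS kinetic reader gave the read-out. Tet-induced TRPML1-DL cells were plated overnight, dye-loaded (Ca8 with quencher, 45-90 min, room temperature, dark), then read 110 s after compound addition, and again 110 s after 4uM final 54-4 (EC80).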
# DRD3 antagonist: blocks the human D3 dopamine receptor; AID 652054; P35462; max response, negative = inhibition, %; D3R cells, DiscoveRx beta-arrestin luminescence, antagonist mode; stronger effect = lower value; 2.5% of 360,000 active; in the data active = max response below about -50%; also: % is scaled to controls: 0 for no effect and ±100 for the full control effect
#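 Cells plated overnight at 1500 cells/well, then exposed to library compounds with dopamine controls for 90 minutes at 37 degrees C. DiscoveRx reagent added for 30–60 minutes at room temperature; luminescence read, quantitative HTS format.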
# Starred values were filed as active, the others as inactive; · = not tested or not shown; ! = not active in a repeat. An excerpt weighted towards active compounds, which were near 2.9% of everything screened.
SMILES,TRPML1 blocker,D3 ag,TRPML1 ag,DRD3 antagonist
C=CCc1ccc(OCCCOc2ccc(C)cc2OC)c(OC)c1,24,3,3,15
Cc1cc(C)n(-c2nc(SCC(=O)O)c3c4c(sc3n2)COC(C)(C)C4)n1,-4,-1,0,0
O=C(CN1CCCCC1)c1c[nH]c2ccccc12,2,0,1,7
CCOc1cccc(NC(=O)C2CC(=O)N(C)C(=Nc3ccccc3)S2)c1 (stereo not given),4,-1,2,16
COc1ccc(N2CCN(c3ncnc4scc(-c5ccc(C)cc5)c34)CC2)cc1,67,3,3,16
O=S1(=O)CCO[C@H]2Cc3ccccc3[C@H]2N1Cc1ccc(Cl)cc1,-19,54*,0,-7
COc1ccccc1CNS(=O)(=O)c1ccc2c(c1)CC(C)N2C(C)=O (stereo not given),5,1,1,·
O=C(Nc1nnc(-c2ccccc2Cl)o1)c1nc2ccccc2s1,2,11,65*,-2
CC(=O)c1cccc(NC(=O)/C=C/c2ccc([N+](=O)[O-])s2)c1,-7,-17,0,-69*
O=C(c1ccc2c(=O)n(Cc3ccco3)c(=S)[nH]c2c1)N1CCN(c2ccccc2)CC1,0,-1,-1,-50*
CCN(CC)C(=O)C1CCCN(Cc2cccc(F)c2)C1 (stereo not given),2,-6,-1,15
C/C(=N\NC(N)=O)c1cc(Cl)cc(Cl)c1O,1,-26,0,-82*
CCCN1C(=O)C(Cc2nc3ccccc3c(=O)n2CC)c2ccccc21 (stereo not given),-5,-15,1,·
CCOC(=O)C1CCN(C(=O)CN(Cc2ccc(Cl)cc2)S(C)(=O)=O)CC1,8,-8,-1,-56*
O=C(NC1CCCC1)C(c1ccncc1)N(C(=O)Cc1cccs1)c1ccc(F)cc1 (stereo not given),-4,38*,-2,11
CCS(=O)(=O)N1CCC(C(=O)NCCCN2CCN(c3ccccc3F)CC2)CC1,-4,40*,0,-52*
CN1CCc2cccc3c2[C@H]1Cc1ccc(O)c(O)c1-3,13,76*!,5,-20
O=C(Nc1ccccc1C(=O)O)c1ccc(Br)c(S(=O)(=O)NCc2ccccc2)c1,22,39*,2,79
COc1ccc(N(C(=O)Cc2cccs2)C(C(=O)NC2CCCC2)c2ccncc2)cc1 (stereo not given),21,2,-1,11
O=C(/C=C/c1cccnc1)c1ccc([N+](=O)[O-])cc1,-11,0,0,-13
CC(C)(C)C(=O)c1c(N)[nH]c(C(=O)c2ccccc2)c1-c1ccccc1Br,·,-5,-1,-13
CCC(=O)OCCNc1cc(Sc2nc3ccccc3[nH]2)c2nonc2c1[N+](=O)[O-],5,-6,0,-116*
N#CC(C#N)=C1C=C2C=C(N3CCOCC3)CCC2CC1 (stereo not given),-7,4,123*,8
COc1ccccc1C1NC(c2ccc3c(c2)OCO3)=CC(c2cc(Br)ccc2O)N1 (stereo not given),·,·,0,·
O=C(Nc1cccc(Br)c1)c1ccc(CN2CCc3ccccc3C2)cc1,19,-16,2,-56*
SMILES,TRPML1 blocker,D3 ag,TRPML1 ag,DRD3 antagonist
CSc1ccc(CN(C)CC(=O)N(C)CC(=O)Nc2ccccc2Br)cc1,53,-11,0,-27
N=C1/C(=C/c2coc3ccccc3c2=O)C(=O)N=C2SC(c3ccco3)=NN12,-16,2,81*,-12
C[C@@H](C(=O)Nc1ccc2ccccc2c1)[C@@H]1C[C@@]1(C)[C@@H](NC(=O)c1cnccn1)c1ccccc1,9,-11,0,-75*
COc1ccccc1C1NC(c2ccc3c(c2)OCO3)=CC(c2ccccc2O)N1 (stereo not given),·,·,-1,·
COC(=O)C1CCN(C(c2ccccc2Cl)c2sc3nc(-c4ccco4)nn3c2O)CC1 (stereo not given),-11,-19,1,·
CCCn1c(/C=N/Nc2nc3ccccc3[nH]2)nc2ccccc21,28,-10,2,-19
O=[N+]([O-])c1cccc(C=Nc2cccc3ccccc23)c1O,14,-16,-1,-11
COc1cc(C(=O)NCCc2csc(-c3ccc(Cl)cc3)n2)cc(OC)c1OC,31,41*,4,·
